# In all, about 39,000 compounds went through this assay and about 3,300 (8.5%) were called active. The list comes from a sample in which actives are over-represented; it also holds similar structures and randomly drawn compounds.
# Test system: HepG2
# Assay: cytotoxicity call (relative viability < 0.9)
# Conditions: 10 µM
row,Structure (SMILES),cytotoxicity call
1,COc1ccc2cc3[n+](cc2c1OC)CCc1cc2c(cc1-3)OCO2.[Cl-],active
2,CC(C)NC(=O)N(C)C[C@@H]1OCc2cnnn2CCCC(=O)N([C@H](C)CO)C[C@@H]1C,inactive
3,CCCNC(=O)N1C[C@H](O)COC[C@H]2O[C@@H](CC(=O)NCCCN3CCOCC3)CC[C@@H]21,inactive
4,Cc1noc(C)c1NC(=O)Nc1ccc2c(c1)C(=O)N([C@@H](C)CO)C[C@H](C)[C@H](CN(C)Cc1ccc(C(F)(F)F)cc1)O2,inactive
5,C[C@H](CO)N1C[C@H](C)[C@H](CN(C)S(=O)(=O)c2cccs2)OCCCC[C@H](C)Oc2ccc(NC(=O)NC3CCCCC3)cc2C1=O,inactive
6,Cc1ccc(S(=O)(=O)Nc2ccc3c(c2)C(=O)N([C@H](C)CO)C[C@@H](C)[C@@H](CN(C)Cc2ccccc2)OCCCC[C@@H](C)O3)cc1,inactive
7,O=C(CCCCCCC(=O)Nc1ccccc1O)N/N=C/[C@H](O)[C@@H](O)[C@H](O)CO,inactive
8,O=C(CCCCCCC(=O)N/N=C/[C@@H](O)[C@H](O)[C@H](O)CO)NO,inactive
9,C[C@H](CO)N1C[C@H](C)[C@H](CN(C)C(=O)Nc2ccc(C(F)(F)F)cc2)Oc2c(NC(=O)NC3CCCCC3)cccc2C1=O,active
10,C[C@@H]1CN([C@@H](C)CO)C(=O)c2cc(C#Cc3ccccc3)cnc2O[C@@H]1CN(C)C(=O)CCN1CCCCC1,inactive
11,CO[C@H](CN(C)S(=O)(=O)c1ccc(F)cc1)[C@H](C)CN([C@@H](C)CO)S(=O)(=O)c1cccc(Cl)c1,inactive
12,CCc1nnc(SCC(=O)OC)[nH]1,inactive
13,C[C@H]1CN([C@@H](C)CO)C(=O)c2cc(C#Cc3ccccc3)cnc2O[C@H]1CN(C)C(=O)CCN1CCCCC1,active
14,O=C(C[C@H]1C[C@H]2c3cc(NC(=O)Cc4ccncc4)ccc3O[C@H]2[C@@H](CO)O1)NCc1ccc2c(c1)OCO2,inactive
15,CC(C)NC(=O)Nc1ccc2c(c1)C(=O)N([C@@H](C)CO)C[C@H](C)[C@H](CN(C)S(=O)(=O)c1ccc(F)cc1)O2,inactive
16,Cc1noc(C)c1NC(=O)Nc1ccc2c(c1)CC(=O)N([C@H](C)CO)C[C@H](C)[C@@H](CN(C)Cc1ccc(Oc3ccccc3)cc1)O2,inactive
17,CCc1oc2ccccc2c1C(=O)c1cc(Br)c(O)c(Br)c1,active
18,C[C@H]1CN([C@@H](C)CO)S(=O)(=O)c2ccc(C#Cc3cccc(F)c3)cc2O[C@@H]1CN(C)S(=O)(=O)c1ccccc1F,inactive
19,C[C@@H]1CN([C@@H](C)CO)C(=O)c2cc(NC(=O)Nc3ccc4c(c3)OCO4)ccc2O[C@@H]1CN(C)Cc1ccc(C(F)(F)F)cc1,inactive
20,C[C@@H]1CN([C@@H](C)CO)C(=O)c2cc(NC(=O)Nc3ccccc3)ccc2O[C@H]1CN(C)CC1CCCCC1,inactive
21,C[C@@H]1CN([C@H](C)CO)C(=O)Cc2cc(NC(=O)C3CCCCC3)ccc2O[C@@H]1CN(C)Cc1ccc(Cl)c(Cl)c1,inactive
22,COc1ccc(NC(=O)Nc2ccc3c(c2)C(=O)N([C@@H](C)CO)C[C@H](C)[C@@H](CN(C)Cc2ccncc2)OCCCC[C@@H](C)O3)cc1,active

row,Structure (SMILES),cytotoxicity call
1,O=C(O)c1cccnc1,inactive
2,C[C@@H]1CN([C@@H](C)CO)C(=O)Cc2cc(NS(=O)(=O)c3ccc(F)cc3)ccc2O[C@H]1CN(C)CC1CC1,inactive
3,C[C@H]1CN([C@@H](C)CO)S(=O)(=O)c2ccc(-c3cccnc3)cc2O[C@H]1CN(C)CC1CCOCC1,inactive
4,CC(C)(C)OC(=O)C[C@H]1C/C=C/CC[C@H](Cc2ccc(F)cc2)C(=O)O[C@H](c2ccccc2)CNC1=O,inactive
5,Cc1noc(C)c1NC(=O)N(C)C[C@@H]1Oc2ccc(NS(=O)(=O)c3cn(C)cn3)cc2CC(=O)N([C@@H](C)CO)C[C@@H]1C,inactive
6,C[C@@H]1CN([C@H](C)CO)C(=O)c2cc(NC(=O)Nc3ccc(F)cc3)ccc2O[C@@H](C)CCCCO[C@H]1CN(C)S(=O)(=O)c1ccc(F)cc1,active
7,CO[C@H]1CN(C)C(=O)c2ccc(NS(C)(=O)=O)cc2OC[C@@H](C)N(C(=O)CN(C)C)C[C@H]1C,inactive
8,COc1ccc(NC(=O)Nc2ccc3c(c2)C(=O)N([C@H](C)CO)C[C@H](C)[C@@H](CN(C)Cc2ccc(C(=O)O)cc2)OCCCC[C@H](C)O3)cc1,inactive
9,NC[C@H]1CCN(c2ccc(Oc3ccccc3)cc2)C1,active
10,C[C@@H]1CN([C@H](C)CO)S(=O)(=O)c2ccc(C#Cc3ccncc3)cc2O[C@H]1CN(C)S(=O)(=O)c1ccccc1,active
11,Cc1c(C)n2c3c(=O)[nH]c(=O)n(C)c3nc2n1C,inactive
12,C[C@@H]1CCCCO[C@H](CN(C)Cc2ccccc2)[C@H](C)CN([C@@H](C)CO)C(=O)c2cc(NC(=O)Nc3cccc4ccccc34)ccc2O1,active
13,C[C@@H]1CN([C@H](C)CO)C(=O)c2cc(NC(=O)Nc3ccc4c(c3)OCO4)ccc2O[C@@H](C)CCCCO[C@H]1CN(C)Cc1ccc2c(c1)OCO2,inactive
14,C[C@H](CO)N1C[C@H](C)[C@@H](CN(C)C(=O)Nc2ccc3c(c2)OCO3)Oc2ccc(NC(=O)CCCN(C)C)cc2C1=O,inactive
15,C[C@H]1CCCCO[C@@H](CN(C)C(=O)Nc2ccccc2)[C@@H](C)CN([C@@H](C)CO)C(=O)c2cc(NS(=O)(=O)c3cccs3)ccc2O1,inactive
16,O=c1cc(-c2ccccc2)oc2ccc(O)cc12,inactive
17,C[C@@H]1CCCCO[C@H](CN(C)Cc2ccc(Cl)c(Cl)c2)[C@@H](C)CN([C@H](C)CO)C(=O)c2cc(NS(=O)(=O)c3ccc(Cl)cc3)ccc2O1,active
18,COc1ccccc1CN1C(=O)c2ccccc2[C@](Cc2ccccc2I)(C(=O)NCCN2CCOCC2)[C@@H]1c1ccc(CO)cc1,inactive
19,C[C@H](CO)N1C[C@H](C)[C@@H](CN(C)C(=O)Nc2ccc(C(F)(F)F)cc2)OCCCC[C@H](C)Oc2ccc(NC(=O)Nc3ccccc3)cc2C1=O,inactive
20,Cc1ccc(S(=O)(=O)N(C)C[C@@H]2OCCCC[C@@H](C)Oc3ccc(NC(=O)Nc4ccc(F)cc4)cc3C(=O)N([C@H](C)CO)C[C@H]2C)cc1,active
21,C[C@@H]1CCCCO[C@H](CN(C)Cc2ccccc2)[C@@H](C)CN([C@@H](C)CO)C(=O)c2cc(NC(=O)CCCCCC(=O)Nc3ccccc3N)ccc2O1,inactive
22,COc1ccc(CN(C)C[C@@H]2OCCCC[C@H](C)Oc3ccc(NC(=O)NC4CCCCC4)cc3C(=O)N([C@@H](C)CO)C[C@@H]2C)cc1,active

row,Structure (SMILES),cytotoxicity call
1,C[C@@H]1CN([C@H](C)CO)C(=O)c2cc(NS(=O)(=O)c3ccc(Cl)cc3)ccc2O[C@H]1CN(C)Cc1ccc(-c2ccccc2)cc1,inactive
2,COc1ccc(NC(=O)N(C)C[C@H]2OCCCC[C@H](C)Oc3ccc(NC(=O)C4CCCCC4)cc3C(=O)N([C@H](C)CO)C[C@H]2C)cc1,inactive
3,COc1ccc([Si](C)(C)[C@@H]2[C@@H](CC(=O)N3Cc4ccccc4C[C@H]3CO)O[C@]3(C(=O)N(C)c4c(Br)cc(C)cc43)[C@H]2C)cc1,inactive
4,C[C@@H]1CN([C@H](C)CO)C(=O)c2cc(NC(=O)Nc3cccc4ccccc34)ccc2O[C@@H](C)CCCCO[C@@H]1CN(C)C(=O)NC1CCCCC1,inactive
5,C[C@H](CO)N1C[C@H](C)[C@H](CN(C)C(=O)C2CCCCC2)Oc2cc(C#Cc3ccncc3)ccc2S1(=O)=O,active
6,S=C(SN1CCOCC1)N1CCOCC1,inactive
7,C[C@@H]1CN([C@H](C)CO)C(=O)Cc2cc(NS(=O)(=O)c3cccs3)ccc2O[C@H]1CN(C)Cc1ccc(Oc2ccccc2)cc1,active
8,C[C@@H]1CN([C@@H](C)CO)C(=O)c2cccc(NC(=O)c3ccncc3)c2O[C@@H]1CN(C)S(=O)(=O)c1cn(C)cn1,inactive
9,C[C@@H]1CCCCO[C@H](CN(C)C)[C@@H](C)CN([C@H](C)CO)C(=O)c2cc(NC(=O)Nc3ccc(C(F)(F)F)cc3)ccc2O1,inactive
10,C[C@H]1CN([C@@H](C)CO)S(=O)(=O)c2ccc(C3=CCCCC3)cc2O[C@@H]1CN(C)C(=O)C1CCOCC1,inactive
11,C[C@H](CO)N1C[C@H](C)[C@H](CN(C)C(=O)Nc2cccc3ccccc23)OCCCC[C@H](C)Oc2ccc(NC(=O)C3CCCCC3)cc2C1=O,active
12,C[C@@H]1CN([C@H](C)CO)C(=O)c2cc(NC(=O)Nc3ccc(C(F)(F)F)cc3)ccc2O[C@@H](C)CCCCO[C@H]1CN(C)Cc1ccc(Cl)c(Cl)c1,inactive
13,C[C@H](CO)N1C[C@H](C)[C@@H](CN(C)Cc2ccc(Oc3ccccc3)cc2)Oc2ccc(NC(=O)Cc3ccccc3)cc2C1=O,inactive
14,C[C@H](CO)N1C[C@H](C)[C@H](CN(C)C(=O)c2ccc3c(c2)OCO3)Oc2ncc(C3=CCCC3)cc2C1=O,inactive
15,C[C@H](CO)N1C[C@H](C)[C@H](CN(C)Cc2ccc(-c3ccccc3)cc2)Oc2ccc(NS(=O)(=O)c3ccccc3)cc2CC1=O,active
16,CC(C)NC(=O)Nc1ccc2c(c1)CC(=O)N([C@H](C)CO)C[C@@H](C)[C@H](CN(C)S(=O)(=O)c1ccc(Cl)cc1)O2,inactive
17,Cc1cc(C)n(-c2nc3c(c(=O)n(CCN4CCOCC4)c(=O)n3C)n2C)n1,inactive
18,C[C@H](CO)N1C[C@H](C)[C@@H](CN(C)Cc2ccc(-c3ccccc3)cc2)Oc2ccc(NS(=O)(=O)c3cccs3)cc2C1=O,inactive
19,N=c1c(C(=O)NC[C@H]2CCCO2)cc2c(=O)n3ccccc3nc2n1CCCN1CCOCC1,inactive
20,CC=Cc1ccc(OC)cc1,active

# Source: the antibiotic and cytotoxicity screens of Wong et al. (2023)
